Test results: PubChem BioAssay AID1611 (NINDS Approved Drug Screening Program, 2009)
Values joined by “and” are separate entries in the source; they are usually repeats but may differ in a detail not shown here. Equal values may be shown once.

Test: inducers of human heat shock response, cell-based, HSE luciferase (AID 1611)
Settings: human cells, HSE-luciferase heat shock reporter; stronger effect = higher value

SMILES | fold change
CC(=O)O[C@]1(C(C)=O)CCC2C3C=C(Cl)C4=CC(=O)[C@@H]5C[C@@H]5[C@]4(C)C3CC[C@@]21C (stereo not given in full) | 9.01
Nc1nc2c(ncn2COCCO)c(=O)[nH]1 | 1.01
Cc1cccc(Nc2ccccc2C(=O)O)c1C | 1.2
N[C@@H]1[C@@H](O)[C@H](O)[C@@H](CO)O[C@H]1O | 1.15
CC(C)NCC(O)COc1cccc2ccccc12 (stereo not given) | 0.95
CO[C@@H]1[C@@H](O[C@@H]2O[C@H](C)[C@@H](O[C@H]3C[C@@](C)(O)[C@H](O)[C@H](C)O3)[C@H](N(C)C)[C@H]2O)[C@@H](CC=O)C[C@@H](C)[C@@H](O[C@H]2CC[C@H](N(C)C)[C@@H](C)O2)/C=C/C=C/C[C@H](C)OC(=O)C[C@H]1O | 62.6
COCCc1ccc(OCC(O)CNC(C)C)cc1 (stereo not given) | 0.6
CC1CCC(NC(=O)N(CCCl)N=O)CC1 (stereo not given) | 0.95
O=C(CCCN1CC=C(n2c(=O)[nH]c3ccccc32)CC1)c1ccc(F)cc1 | 0.88
COC1=C2C[C@@H](C)C[C@H](OC)[C@H](O)[C@@H](C)/C=C(\C)[C@@H](OC(N)=O)[C@H](OC)/C=C\C=C(/C)C(=O)NC(=CC1=O)C2=O | 1.05
Cc1ccc(C(=O)C(C)CN2CCCCC2)cc1 (stereo not given) | 0.93
CC(C)(Oc1ccc(CCNC(=O)c2ccc(Cl)cc2)cc1)C(=O)O | 1.4
CN[C@@H]1[C@H](O)[C@H](NC)[C@H]2O[C@@]3(O)C(=O)C[C@@H](C)O[C@H]3O[C@@H]2[C@H]1O | 1.27
C[C@@H]1O[C@@H](O[C@H]2[C@H](Oc3cc(O)c4c(c3)O[C@H](c3ccc(O)cc3)CC4=O)O[C@H](CO)[C@@H](O)[C@@H]2O)[C@H](O)[C@H](O)[C@H]1O | 1.36
CC[C@H]1CN2CCc3cc(OC)c(OC)cc3C2C[C@@H]1CC1NCCc2cc(OC)c(OC)cc21 (stereo not given in full) | 0.89
O=c1[nH]cc(F)c(=O)[nH]1 | 0.52
COc1ccc(C[C@H](N)C(=O)N[C@@H]2[C@@H](CO)OC(n3cnc4c(N(C)C)ncnc43)[C@@H]2O)cc1 (stereo not given in full) | 1.26
CCN(CC)CCOC(=O)C(c1ccccc1)c1ccccc1 | 1.24
CC(=O)Nc1ccccc1 | 0.93
O=C1OCCN1/N=C/c1ccc([N+](=O)[O-])o1 | 1.79

SMILES | fold change
CN(C)C(=O)Oc1ccc[n+](C)c1 | 1.31
CC(C)CC1NC(=O)CNC1=O (stereo not given) | 0.55
CCOC(N)=O | 0.87
O=C(OCC(O)CO)c1ccccc1Nc1ccnc2cc(Cl)ccc12 (stereo not given) | 0.5
COC(=O)[C@H]1[C@H]2C[C@@H]3c4[nH]c5cc(OC)ccc5c4CCN3C[C@H]2C[C@@H](OC(=O)c2cc(OC)c(OC)c(OC)c2)[C@@H]1OC | 0.6
NC(N)=N/N=C\c1c(Cl)cccc1Cl | 0.39
CCOC(=O)C(Cc1ccc(O)cc1)NC(C)=O (stereo not given) | 0.71
CN1C2CC[C@H]1CC(OC(=O)C(O)c1ccccc1)C2 (stereo not given in full) | 1.12
COc1ccc(CCN2CCC(Nc3nc4ccccc4n3Cc3ccc(F)cc3)CC2)cc1 | 1.64
C1CNCCN1 | 1.04
CNCCC=C1c2ccccc2CCc2ccccc21 | 1.45
COc1c(C)c2c(c(O)c1C/C=C(\C)CCC(=O)O)C(=O)OC2 | 0.85
CC(=O)O[C@H]1C[C@@]2(C)[C@@H](C[C@@H](O)C3[C@]2(C)CC[C@H]2[C@H](C)[C@H](O)CC[C@]32C)/C1=C(/CCC=C(C)C)C(=O)O (stereo not given in full) | 1
CN1CCc2cccc3c2C1Cc1ccc(O)c(O)c1-3 (stereo not given) | 0.71
NCCCCCCNS(=O)(=O)c1cccc2c(Cl)cccc12 | 1.18 and 0.78
CCCN(CCC)S(=O)(=O)c1ccc(C(=O)O)cc1 | 0.78
CN(C)CCOC(c1ccccc1)c1ccccc1 (tested in a mixture with another compound) | 0.8
C#C[C@]1(OC(C)=O)CCC2C3CCC4=CC(=O)CC[C@@H]4C3CC[C@@]21C (stereo not given in full) | 0.92
NC(=O)NC1NC(=O)NC1=O (stereo not given) | 0.91
CCN1CCCC(OC(=O)C(c2ccccc2)c2ccccc2)C1 (stereo not given) | 0.74
